Bioassay records as filed in PubChem BioAssay.
In the library only some 1.9% were active in any assay of this set; here they are far more common.
MsrA inh = inhibits bovine methionine sulfoxide reductase A | purified bovine MsrA, absorbance read-out | inhibition, % at 15.5 µM | actives 0.75% (n = 360,000); in the data active = inhibition above about 4.5%
PLC-beta3 inh = blocks human PLC-beta3 enzyme activity | Purified PLC-beta3, fluorogenic substrate, fluorescence | inhibition, % at 12.2 µM | actives 0.18% (n = 370,000) | AID 720704; in the data active = inhibition above about 11%
Target sequence (Q01970 whole entry, looked up): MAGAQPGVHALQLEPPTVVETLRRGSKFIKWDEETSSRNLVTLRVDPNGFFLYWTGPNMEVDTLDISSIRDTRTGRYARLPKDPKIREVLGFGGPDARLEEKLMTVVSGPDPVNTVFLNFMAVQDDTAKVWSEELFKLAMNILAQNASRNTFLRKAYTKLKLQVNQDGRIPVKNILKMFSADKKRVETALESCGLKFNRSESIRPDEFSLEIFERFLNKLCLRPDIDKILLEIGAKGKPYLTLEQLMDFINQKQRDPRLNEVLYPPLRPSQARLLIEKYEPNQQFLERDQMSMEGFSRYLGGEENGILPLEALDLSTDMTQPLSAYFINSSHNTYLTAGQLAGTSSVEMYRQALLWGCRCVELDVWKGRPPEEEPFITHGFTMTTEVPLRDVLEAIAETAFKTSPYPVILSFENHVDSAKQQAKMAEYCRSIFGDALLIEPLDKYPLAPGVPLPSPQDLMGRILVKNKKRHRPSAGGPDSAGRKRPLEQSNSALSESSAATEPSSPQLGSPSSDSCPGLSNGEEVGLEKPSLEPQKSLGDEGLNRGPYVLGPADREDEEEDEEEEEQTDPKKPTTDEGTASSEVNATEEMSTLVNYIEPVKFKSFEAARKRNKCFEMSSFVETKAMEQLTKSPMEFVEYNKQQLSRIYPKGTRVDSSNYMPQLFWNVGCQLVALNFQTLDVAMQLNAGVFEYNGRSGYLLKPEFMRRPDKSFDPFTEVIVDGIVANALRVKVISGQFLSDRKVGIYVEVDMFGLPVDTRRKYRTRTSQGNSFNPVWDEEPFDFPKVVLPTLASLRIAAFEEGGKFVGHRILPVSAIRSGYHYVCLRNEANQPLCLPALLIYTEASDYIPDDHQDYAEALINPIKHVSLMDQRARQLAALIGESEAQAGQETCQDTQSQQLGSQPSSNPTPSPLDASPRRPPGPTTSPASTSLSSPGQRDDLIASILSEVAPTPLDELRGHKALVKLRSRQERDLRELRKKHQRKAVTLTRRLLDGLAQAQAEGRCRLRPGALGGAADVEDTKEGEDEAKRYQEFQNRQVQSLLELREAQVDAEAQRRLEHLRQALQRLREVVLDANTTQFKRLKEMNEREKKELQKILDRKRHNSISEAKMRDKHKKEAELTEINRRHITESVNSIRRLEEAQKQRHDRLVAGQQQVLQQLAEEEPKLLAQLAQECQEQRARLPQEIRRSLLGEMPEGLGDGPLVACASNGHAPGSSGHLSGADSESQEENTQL
PLC-gamma1 inh = blocks human PLC-gamma1 enzyme activity | purified PLC-gamma1, fluorogenic substrate, fluorescence | actives 0.84% (n = 370,000) | AID 720700 | inhibition, % at 12.2 µM | P19174; in the data active = inhibition above about 9.5%
MsrA act = bovine methionine sulfoxide reductase A activation | purified bovine MsrA, absorbance read-out | activation, % at 10.6 µM | actives 0.3% (n = 360,000) | AID 602163; in the data active = activation above about 7.5%
MsrA act confirm = confirmation of bovine methionine sulfoxide reductase A activators. shares compounds with MsrA act. purified bovine MsrA, absorbance read-out. activation, % at 10.6 µM. actives 12% (n = 1,000). AID 602270; in the data active = activation above about 4%;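 note: enzyme coupled to thioredoxin and thioredoxin reductase with NADPH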
A number is an active result; i = inactive; nt = no result shown.

SMILES	MsrA inh	PLC-beta3 inh	PLC-gamma1 inh	MsrA act	MsrA act confirm
Cc1ccc2[nH]c3c(c2c1)CN(C(=O)CN1CCN(c2ccccn2)CC1)CC3	i	i	i	10.4	4.0
C=CCNc1nc(-c2cccs2)c(CC(=O)O)s1	i	i	i	i	nt
Cc1ccc(Nc2nc3ccccc3n3cnnc23)cc1Cl	i	i	i	i	nt
O=C(NCc1ccco1)C1CCCN(S(=O)(=O)c2ccccc2[N+](=O)[O-])C1 (stereo unspecified)	nt	i	i	nt	nt
O=C1C2C3C=CC(C3)C2C(=O)N1c1ccc(-c2nc(-c3ccccc3)nc3ccccc23)cc1 (stereo unspecified)	i	i	i	nt	nt
COc1cccc(CC(=O)OCC(=O)c2cc(OC)c(OC)c(OC)c2)c1	i	i	i	8.7	i
CCOC(=O)CN1C(=O)[C@]2(OCCC=C[C@H]2C)c2c(Br)cccc21	i	i	i	nt	nt
COC(=O)Cc1nnn2c1CC(OC)c1cc(Br)ccc1-2 (stereo unspecified)	i	i	i	nt	nt
O=C(NC(=S)Nc1cccc2ncccc12)c1ccco1	i	i	i	i	nt
CCOC(=O)CNC(=O)c1ccccc1Br	i	i	i	20.9	i
CCCCC(=O)Nc1nnc(C)s1	i	i	i	i	nt
COc1ccccc1CN1Cc2ccccc2Oc2ccccc2S1(=O)=O	i	i	i	nt	nt
c1ccc(Cc2cc[n+](Cc3ccccn3)cc2)cc1	i	i	i	i	nt
CC12CN(C(=O)c3ccccc3)C3(C#N)CC1CCC23C (stereo unspecified)	i	i	i	13.5	i
Cc1ccccc1N=C1NC(=O)/C(=C/c2cccn2C)S1	i	i	i	8.1	i
Cc1ccc(C)c2nc3sc(C(=O)N4CCOCC4)c(N)c3cc12	i	i	i	8.8	4.9
COc1ccccc1C(=O)NCCC(=O)NCCCSc1ccccc1	i	i	i	9.8	i
O=C(NC(=O)c1cccc(F)c1)OC[C@@H]1CCCN2CCCC[C@H]12	i	i	i	8.8	i
COCCN1Cc2cc(C(=O)OC)c3c(c2C1=O)c1cc(F)ccc1n3S(=O)(=O)c1cccc(C)c1	i	i	i	nt	nt
CN(Cc1ccccc1)C(=O)OCc1cn(Cc2ccc(F)cc2)nn1	nt	i	i	nt	nt
O=C1CCC(C(=O)N2CCCC2)CN1Cc1cccc(C(F)(F)F)c1 (stereo unspecified)	i	i	i	9.8	i
CCOC(=O)C1(Cc2ccccc2)CCN(Cc2csc(C(C)=O)c2)CC1	i	i	i	9.8	i
CCCOc1ccc(C2C(=O)N(C3CCCCCC3)CC(=O)N2Cc2ccco2)cc1OC (stereo unspecified)	i	i	i	i	nt
CC[n+]1ccc(C[n+]2ccccc2)c2ccccc21	i	i	i	10.5	i
O=Nc1ccc(NOC(=O)c2ccccc2Br)cc1	i	i	i	10.3	i
SMILES	MsrA inh	PLC-beta3 inh	PLC-gamma1 inh	MsrA act	MsrA act confirm
NCCCCCc1nnc(SCc2ccc(Cl)c(Cl)c2)o1	i	i	i	8.3	i
Nc1nonc1OCCOCCOCCOc1nonc1N	i	i	i	i	nt
C1CCCC(NC2=NCCO2)CCC1	nt	nt	nt	9.5	i
CCOC(=O)[C@H]1[C@H]2COc3ccc(OC)cc3[C@@H]2N2C(=O)CN(Cc3ccc(C)cc3)C(=O)[C@@]12C	i	i	i	14.0	i
COc1ccc(N2CC(C(=O)OCC(=O)Nc3cc(C)on3)CC2=O)cc1 (stereo unspecified)	i	i	i	8.0	i
COC(=O)c1cc2c(c3c4ccccc4n(S(=O)(=O)c4ccc(OC)cc4)c13)C(=O)N(C)C2	i	i	i	nt	nt
Cc1cccc(NC(=O)C2(C)CC3c4ccccc4C2c2ccccc23)c1 (stereo unspecified)	i	i	i	8.9	i
COc1ccc(CN(C)C(=O)[C@@H](Cc2ccccc2)NC(=O)[C@H]2O[C@@H](n3ccc(N)nc3=O)[C@H](O)[C@@H]2O)cc1OC	i	i	i	nt	nt
O=C(NCCN1CCOCC1)c1ccccc1Cl	i	i	i	17	i
COC(=O)c1cc2c(c3c4cc(C)ccc4n(S(=O)(=O)c4ccccc4)c13)C(=O)N(Cc1ccc(C(F)(F)F)cc1)C2	i	i	i	nt	nt
COC(=O)[C@]12C[C@H](CC(=O)N3CCN(C(=O)c4ccco4)CC3)C(=O)N(Cc3ccc4c(c3)OCO4)C1=C[C@H](COCc1ccccc1)O[C@@H]2C	i	i	i	nt	nt
O=C(O)[C@@H]1Cc2ccccc2N1	i	i	i	8.2	i
CN(CCCC1CCCC1)C(=O)c1cc(COc2ccc(F)cc2F)on1	i	i	i	9.1	i
CC(C)C[C@H]1CN(CCCC[C@@H]2CNC(=O)C(=O)N2CCc2ccccc2)C(=O)C(=O)N1Cc1ccccc1	i	i	i	19.1	i
Cc1cc(NC(=O)COC(=O)C2CC(=O)N(c3ccc(Br)cc3)C2)no1 (stereo unspecified)	i	i	i	i	nt
CCOC(=O)CSc1nc2c(sc3ccccc32)c(=O)n1CCCN1CCOCC1	i	i	i	i	nt
